Among the data in PubChem BioAssay AID720704 (The Scripps Research Institute Molecular Screening Center, 2013) are inhibition values, retold here.

SMILES strings stand for the structures. In all, about 370,000 compounds went through this assay and about 660 (0.18%) were called active. The sample holds actives, similar compounds and a random draw of the others, so the mix is not that of the screen. Cut-off read from the data, not from the text of the source: active = inhibition above about 11%; inactive = the rest.

For this assay, the target named is 1-phosphatidylinositol 4,5-bisphosphate phosphodiesterase beta-3 (Homo sapiens) (UniProt Q01970). Briefly: human PLC-beta3 inhibitors, primary screen, biochemical, fluorescence (AID 720704).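 Note: 0% = median of compound wells on plate and 100% = full blocker control.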 As to conditions: Purified PLC-beta3, fluorogenic substrate, at 12.2 µM, active compounds read high.
Sequence of 1-phosphatidylinositol 4,5-bisphosphate phosphodiesterase beta-3 (Homo sapiens) (Q01970 whole entry, looked up): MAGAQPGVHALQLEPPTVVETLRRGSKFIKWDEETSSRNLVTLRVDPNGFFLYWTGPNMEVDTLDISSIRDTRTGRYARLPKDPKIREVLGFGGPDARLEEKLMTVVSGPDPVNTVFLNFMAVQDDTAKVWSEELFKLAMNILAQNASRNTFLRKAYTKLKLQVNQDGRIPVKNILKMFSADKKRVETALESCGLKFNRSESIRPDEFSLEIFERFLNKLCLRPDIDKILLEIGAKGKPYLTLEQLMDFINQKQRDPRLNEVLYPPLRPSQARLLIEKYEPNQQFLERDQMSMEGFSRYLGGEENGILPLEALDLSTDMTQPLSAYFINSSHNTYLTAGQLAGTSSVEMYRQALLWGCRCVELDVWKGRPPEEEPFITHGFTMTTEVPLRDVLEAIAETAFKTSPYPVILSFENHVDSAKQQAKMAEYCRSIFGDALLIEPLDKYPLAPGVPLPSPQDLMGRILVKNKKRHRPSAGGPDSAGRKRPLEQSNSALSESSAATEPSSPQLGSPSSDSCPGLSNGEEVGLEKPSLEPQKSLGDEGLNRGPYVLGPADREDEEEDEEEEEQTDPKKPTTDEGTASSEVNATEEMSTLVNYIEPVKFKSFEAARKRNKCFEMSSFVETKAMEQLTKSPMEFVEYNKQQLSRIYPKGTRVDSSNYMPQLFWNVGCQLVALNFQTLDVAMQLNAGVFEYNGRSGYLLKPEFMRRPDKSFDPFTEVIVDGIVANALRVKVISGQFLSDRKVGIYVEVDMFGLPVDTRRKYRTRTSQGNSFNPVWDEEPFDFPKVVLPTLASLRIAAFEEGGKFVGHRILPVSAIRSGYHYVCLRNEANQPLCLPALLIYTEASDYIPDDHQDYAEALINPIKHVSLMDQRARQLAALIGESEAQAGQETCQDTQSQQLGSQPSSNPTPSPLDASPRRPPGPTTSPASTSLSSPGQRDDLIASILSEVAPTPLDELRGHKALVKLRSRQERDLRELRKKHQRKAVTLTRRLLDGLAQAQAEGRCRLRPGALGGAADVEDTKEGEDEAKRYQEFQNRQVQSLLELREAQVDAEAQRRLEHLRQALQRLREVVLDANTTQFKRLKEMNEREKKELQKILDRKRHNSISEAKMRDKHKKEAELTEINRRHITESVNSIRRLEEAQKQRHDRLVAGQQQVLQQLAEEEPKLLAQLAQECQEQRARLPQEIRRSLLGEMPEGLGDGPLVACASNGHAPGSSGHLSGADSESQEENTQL
Turning to `CC(C)Cn1c(SCC(=O)Nc2ccc(Cl)cc2F)nc(O)cc1=O`, the inhibition (usually the relative decrease from the control value, in per cent) is -1.44% (inactive). With `C=CC[C@@H](CC(=O)N[C@@H](CO)Cc1ccccc1)C(=O)N[C@H](COC(=O)[C@H](CC=C)CC(=O)OC(C)(C)C)Cc1ccccc1` the figure was 2.78% (inactive).

`CCOC(=O)C1=CCC2C(=O)N(Cc3ccccc3)C(=O)C12` (stereo not drawn): the inhibition is 0.58% (inactive). Take `CCOC(=O)C1C(c2ccc(OC)c(OC)c2)c2c([nH][nH]c2=O)CC1(C)O` (stereo not drawn): the inhibition was -7.78% (inactive). On to `O=C(COC(=O)c1ccc(F)c(S(=O)(=O)N2CCOCC2)c1)NCc1ccc2c(c1)OCO2`, for which the inhibition is -5.58% (inactive). With `CCN1CN(Cc2ccccc2)CNC1=S`, the inhibition was 6.18% (inactive). The value for `Cc1nnc(SC(C)C(=O)Nc2ccc(S(=O)(=O)NC3CCCCC3)cc2)s1` (stereo not drawn) was 4.91% (inactive). With `Cn1c(SCC(=O)Nc2cccc(O)c2)nnc1-c1ccc(S(=O)(=O)N2CCOCC2)cc1` the figure was 1.37% (inactive). The value for `CCC[C@H]1CCCC/C=C\CCCC(=O)OCCN1C(=O)OC(C)(C)C` was 13.5% (active); that for `C/C(CC(=O)Nc1cccc(C(F)(F)F)c1)=N\NC(=O)C(=O)NCC(C)C` was 2.01% (inactive). As for `Nc1cc(N2CCCCCC2)c2nonc2c1[N+](=O)[O-]`, the inhibition is -10.7% (inactive). The value for `Cc1cc(NC(=O)c2ccc(F)cc2)ccc1NC(=O)c1ccco1` was 12.6% (active); that for `Cc1ccc(C)c(N(CC(=O)NCc2ccco2)C(=O)CCC(=O)Nc2ccccn2)c1` was -1.21% (inactive); that for `NC(=O)C1CC=CCC1C(=O)OCC(Cl)=C(Cl)Cl` (stereo not drawn) was -21% (inactive).

In the case of `O=C(C[C@H]1C(=O)N(c2ccc(F)c(F)c2)C[C@@H]1Cc1ccccc1)Nc1ccccc1`, the inhibition is 12.1% (active). With `Cc1ccc(NC(=O)C(C)OC(=O)Cc2c[nH]c3ccccc23)cc1S(=O)(=O)N1CCOCC1` (stereo not drawn) the figure was -3.66% (inactive); with `C/C(CC(O)(/C=N/O)c1ccccc1)=N\O` (stereo not drawn), 3.84% (inactive). Turning to `CN(C(=O)c1cccc(NC(=O)Cc2ccc([N+](=O)[O-])cc2)c1)C1CCC1`, the inhibition is 1.28% (inactive).

For `COc1cccc(NC(=O)C(Sc2nc3ccccc3c(=O)n2CC(C)C)c2ccccc2)c1` (stereo not drawn), the inhibition is 0.44% (inactive). The value for `CO[C@@H]1CN(C)C(=O)c2cc(NC(=O)Nc3cc(F)ccc3F)ccc2OC[C@H](C)N(C(=O)c2ccccn2)C[C@@H]1C` was -2.49% (inactive). The value for `CCN1CCN(c2c(Cl)cccc2NC(=O)c2ccc(Br)o2)CC1` was 1.67% (inactive). With `CCC1C(C#N)=C(SC)NC2=C1C(=O)CC(C)(C)C2` (stereo not drawn) the figure was -65.6% (inactive); with `CCO[C@@H]1OC(C(=O)NC2CC2)=C[C@H](C)[C@H]1CCCO`, 1.08% (inactive); with `O=C1CCC(C(=O)N2CCC(O)(c3ccccc3)CC2)CN1CCc1ccccc1` (stereo not drawn), -8.61% (inactive).

Regarding `Nn1c(SCC(=O)N2c3ccccc3Sc3ccccc32)nnc1-c1n[nH]c2c1CCC2`, the inhibition was -2.4% (inactive). With `O=C(c1ccc(OC2CCN(C/C=C/c3ccc(F)cc3)CC2)cc1)N1CCCCC1` the figure was -10.6% (inactive); with `Cc1ccc(-c2nc(CS(=O)(=O)CC(=O)NCc3ccc4c(c3)OCO4)c(C)o2)cc1`, -6.63% (inactive); with `Cc1cc(C)c(OCC(=O)N(Cc2cccs2)C2CCS(=O)(=O)C2)c(C)c1` (stereo not drawn), -6.39% (inactive). With `CCOC(=O)C1CCN(C(=O)c2cccc(S(=O)(=O)N(CC)c3ccccc3)c2)CC1` the figure was -9.7% (inactive); with `Cc1cc(NC(=O)CSCc2ccccc2C)no1`, -0.65% (inactive). As for `CC(=O)NC(Cc1ccc(F)c(F)c1)C(=O)NC1CCN(C(=O)c2ccc(C)cc2)CC1` (stereo not drawn), the inhibition was -5.45% (inactive).

Regarding `CC(C)c1nc2oc3c(N4CCN(C)CC4)ncnc3c2c2c1CCC2`, the inhibition was -17.2% (inactive).

In the case of `Cc1cccc(C(=O)Nc2ccccc2C(=O)NCc2cccnc2)c1`, the inhibition was 2.86% (inactive). The value for `CCn1cc(C(=O)NCCC(=O)NCCO)c(=O)c2cc3c(cc21)OCO3` was -11.8% (inactive); that for `O=C(CSc1nc2ccccc2o1)N1CCN(c2ccc(Cl)cc2)CC1` was -0.03% (inactive). For the molecule `Cc1ccc2nc(-c3ccc(SCC(=O)Nc4cc(C)on4)nc3)[nH]c2c1`, the inhibition is -55.5% (inactive). The value for `CC(=O)C1=C(O)C(=O)N(c2ccc(Br)cc2)C1c1ccc([N+](=O)[O-])cc1` (stereo not drawn) was -6.85% (inactive); that for `Cc1cc(Cl)ccc1OCCCC(=O)Nc1cccc(-n2cnnn2)c1` was -7.06% (inactive). As for `COc1ccc(OC)c(NC(=O)CSc2nc3cccnc3n2C)c1`, the inhibition was 6.47% (inactive). Turning to `CCCOc1cccc(C(=O)NCCCNC(=O)c2cccnc2)c1`, the inhibition was -4.69% (inactive).

For the molecule `Cc1ccc(S(=O)(=O)N(CC(O)CN2CCCCC2)c2cccc([N+](=O)[O-])c2)cc1` (stereo not drawn), the inhibition is -3.53% (inactive). The value for `CC1C(=O)Nc2ccccc2N1C(=O)c1c(F)cccc1F` (stereo not drawn) was -2.5% (inactive). Take `CCc1c(Nc2ccccc2C)nc(N)[nH]c1=O`: the inhibition was 14.8% (active).

For `C=CCN1[C@H](CC(C)C)COc2cccc(N3CCCC3)c2S1(=O)=O`, the inhibition is -10.8% (inactive). As for `CCc1cc2c(=O)c(-c3ccon3)c(N)oc2cc1OC`, the inhibition was -1.51% (inactive). With `CC(C)=CCN1CCN(Cc2cc3ccccc3[nH]2)CC1CCO` (stereo not drawn) the figure was -5.94% (inactive); with `Cc1cc(NC(=O)COc2ccccc2C#N)no1`, -4.84% (inactive); with `O=c1/c(=C/c2ccc(CNS(=O)(=O)c3ccccc3)o2)sc2n1CCN=2`, -17.6% (inactive).

On to `CCCOc1cccc(C(=O)Nc2ccccc2C(=O)N2CCN(C)CC2)c1`, for which the inhibition is -3.82% (inactive).

With `O=C(COC(=O)c1ncc(Cl)c(Cl)c1Cl)NNC(=O)c1ccccc1`, the inhibition was -12.2% (inactive). With `COc1ccc(CC(NC(C)=O)C(=O)NC2CCN(C(=O)c3ccc(OC)c(OC)c3)CC2)cc1OC` (stereo not drawn) the figure was 2.51% (inactive); with `O=C(CSc1ncn[nH]1)Nc1nc2c(F)c(F)c(F)cc2s1`, -3.83% (inactive); with `NC(c1csc(NC(=O)Nc2ccccc2Oc2ccccc2)n1)c1ccccc1Cl` (stereo not drawn), -2.19% (inactive). With `CCCOc1ccc(Cc2c(O)nc(N)[nH]c2=O)cc1C` the figure was -5% (inactive); with `O=C(NCCCN1CCCC1=O)c1cccc(S(=O)(=O)NCc2ccccc2)c1`, -4.88% (inactive); with `Cc1cc2c(cc1C)NC(c1ccccn1)C1=C(CC(C)(C)CC1=O)N2` (stereo not drawn), -15% (inactive). With `COC(=O)NC1(C(F)(F)F)NC(=O)N(C2CCCCC2)C1=O` (stereo not drawn) the figure was 13.8% (active); with `O=C(COc1ccc(S(=O)(=O)N2CCCC2)cc1[N+](=O)[O-])N1CCCCC1`, 6.09% (inactive); with `CCOc1c(Br)cc(/C=C2\C(=O)N(CCC#N)N=C2C)cc1OC`, 13.5% (active).

With `O=S(=O)(NCCSc1ccccn1)c1ccc(Cl)cc1`, the inhibition is 4.09% (inactive). With `CN1CCN(C(=O)Cn2c(C(F)(F)F)nc3ccccc32)CC1` the figure was 5.24% (inactive); with `COc1ccccc1Nc1nc(N)nc(CSC(=S)N2CCOCC2)n1`, -5.33% (inactive). The value for `CC1CCN(S(=O)(=O)c2ccc(S(=O)(=O)NCc3cccnc3)cc2)CC1` was -6.19% (inactive). With `COC(=O)c1cc(NC(=O)c2nn(C)c(=O)c3ccccc23)cc(C(=O)OC)c1` the figure was 0.09% (inactive); with `Cc1ccc2nsnc2c1S(=O)(=O)N1CCCC1C(=O)O` (stereo not drawn), 5.41% (inactive); with `CCC(C)(C(=O)NC1CCCCC1)N(C)C(=O)c1ccc2c(c1)OCO2` (stereo not drawn), 3.07% (inactive). For `COc1ccc(C(N)c2csc(NC(=O)Nc3cccc(C(F)(F)F)c3)n2)cc1` (stereo not drawn), the inhibition is 11.1% (active). `Cc1ccc(C(=O)N(CN2CCCC2=O)c2ccc(F)cc2)cc1`: the inhibition is 3.26% (inactive). With `CC1CCN(S(=O)(=O)c2ccc(S(=O)(=O)NCc3ccco3)cc2)CC1` the figure was 10.8% (active). With `C=CC[C@@H](CC(=O)N[C@@H](CO)Cc1ccccc1)C(=O)NCCOC(=O)[C@@H](CC=C)CC(=O)OC(C)(C)C` the figure was 2.47% (inactive); with `CCC(=O)c1ccc(N2CCN(C(=O)c3cc([N+](=O)[O-])ccc3F)CC2)c(F)c1`, -2.14% (inactive). For the molecule `O=C(Nc1ccccc1C(F)(F)F)N1CCCC1c1cccnc1` (stereo not drawn), the inhibition was -8.96% (inactive). The value for `O=C(NCc1ccccc1Cl)C(=O)NCC1CCCN1S(=O)(=O)c1cccs1` (stereo not drawn) was -11.5% (inactive). Turning to `CCC1CCCCN1C(=O)CSc1nc2c(c(=O)n(C)c(=O)n2C)n1C` (stereo not drawn), the inhibition is -1.77% (inactive). With `CSCCC(NC(=O)c1cc([N+](=O)[O-])cc([N+](=O)[O-])c1)c1nc2ccccc2[nH]1` (stereo not drawn) the figure was -1.97% (inactive); with `Cc1ccc(/C=C/C(=O)O)cc1S(=O)(=O)N1CCC(Cc2ccccc2)CC1`, -3.09% (inactive). With `NNC(=O)C1CC(O)CN1S(=O)(=O)c1ccc(Cl)cc1` (stereo not drawn) the figure was -6.44% (inactive); with `CN(C(=O)c1cccc(NC(=O)Cc2cccc(NC(=O)C3CCCN(C(=O)C4CC4)C3)c2)c1)C1CCC1` (stereo not drawn), 1.11% (inactive). The value for `O=C(NCCSc1ncc(-c2ccccc2)[nH]1)c1ccco1` was -6.81% (inactive).

Take `COc1ccc(C(=O)NC2(C(F)(F)F)NC(=O)N(CCCc3ccccc3)C2=O)c(OC)c1OC` (stereo not drawn): the inhibition is 0.7% (inactive). With `O=C(O)CCCCOn1ccnc1` the figure was 1.89% (inactive).

`Cc1ccsc1C(=O)N[C@@H](C)c1nnc2ccccn12`: the inhibition is -1.93% (inactive). The value for `CC(=O)C1=C(O)C(=O)N(c2cccnc2)C1c1ccc([N+](=O)[O-])cc1` (stereo not drawn) was 4.27% (inactive); that for `O=C1C(=O)N(c2ccccc2)C(c2ccccc2)C1c1ccccc1` (stereo not drawn) was -283% (inactive); that for `O=C(Nc1ccccc1C(=O)NCC1CCCO1)c1ccccc1F` (stereo not drawn) was -7.42% (inactive). In the case of `O=C(c1ccccc1Cl)N(Cc1ccccc1F)N1C(=O)CCCC1=O`, the inhibition was -3.35% (inactive). The value for `CCCNC(=O)NC(=O)COC(=O)CC(NC(N)=O)c1ccc(Cl)cc1` (stereo not drawn) was 0.66% (inactive); that for `CCOc1ccccc1C1CC(c2cccc(NS(C)(=O)=O)c2)=NN1C(=O)c1ccccc1` (stereo not drawn) was 13.2% (active).
